Results reported in PubChem BioAssay (NCI).
Compounds without any hit were thinned out: in the full panel of roughly 83,000, 20% have a hit.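 96-well plates, one dose, 48 hours. Percent growth reported; active if below 10.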 A number with no mark means an inactive call. Activity calls are given as the source filed them.

Columns and labels:
Assay in all cases: NCI-60 one-dose screen, 48 h (100 = growth as untreated, 0 = no growth, -100 = all killed)
Details in all cases: 10 µM unless noted
[1] = system: SK-MEL-2 melanoma
[2] = system: EKVX NSCLC
[3] = system: SN12C renal
[4] = system: UO-31 renal
[5] = system: TK-10 renal
[6] = system: ACHN renal
[7] = system: CAKI-1 renal
[8] = system: A498 renal
[9] = system: CCRF-CEM leukemia
[10] = system: MOLT-4 leukemia

Row | SMILES | growth [1] | growth [2] | growth [3] | growth [4] | growth [5] | growth [6] | growth [7] | growth [8] | growth [9] | growth [10]
1 | CC(C)C[C@H](NC(=O)[C@@H]1CCCCCCCCCCC(=O)N[C@@H](CC(=O)N2CCC[C@@H]2C2CCCC2)C(=O)N1)B(O)O | -70.6% (active) | -39.2% (active) | -88.9% (active) | -66.8% (active) | 0.691% (active) | 3.27% (active) | 7.24% (active) | -87.2% (active) | 44% | -19.9% (active)
2 | CN(C)CCOc1ccc(C(=O)C2[C@H](c3ccc(Cl)cc3)[C@@H](c3ccccc3)NC23C(=O)Nc2ccc(Cl)cc23)cc1 (stereo not given in full) | -92.5% (active) | -93.9% (active) | -94.5% (active) | -99.7% (active) | -96.7% (active) | -100% (active) | -98.6% (active) | -95.9% (active) | -65.4% (active) | -77.4% (active)
3 | Cc1cccc(C)c1Nc1nnc(-c2c[nH]c3ccccc23)o1 | 99.5% | 74.6% | 87.8% | 65.3% | 148% | 93.9% | 82.7% | 134% | 106% | 91.1%
4 | O=C(NN1C(=O)/C(=C/C=C/c2ccc([N+](=O)[O-])o2)SC1=S)c1ccc(O)cc1 | -89.4% (active) | -98.1% (active) | -97.5% (active) | -92.7% (active) | -99.3% (active) | -100% (active) | -100% (active) | 14.6% | -24% (active) | -40.7% (active)
5 | COc1c(B(O)O)cc(F)cc1-c1nc2ccc3[nH]ncc3c2c2c1COCC2 | 93.9% | 75.3% | 50.3% | 55% | 14.2% | 36.4% | -12.1% (active) | 106% | 19.1% | 53.1%
6 | COc1ccc([C@H]2C(C(=O)c3ccc(Cl)cc3)C3(N[C@@H]2c2ccccc2)C(=O)Nc2ccccc23)cc1 (stereo not given in full) | -29.6% (active) | 21.6% | 6.41% (active) | 13.2% | 43.4% | 11.2% | 14% | 40.2% | 45.8% | 18.9%
7 | Cc1cc(=O)oc2cc(OCC(O)CNN3C(=O)c4cccc5c(N6CCN(C)CC6)ccc(c45)C3=O)ccc12 (stereo not given) | 92.2% | 97.3% | 88.9% | 83.8% | 138% | 91.2% | 96.2% | 122% | 96.7% | 90.4%
8 | COc1cc(NC(=O)C(C)C)ccc1C(=O)NC(=S)Nc1ccc(S(N)(=O)=O)cc1 | 97.4% | 102% | 100% | 89.7% | 94.6% | 103% | 96.7% | 150% | 97.5% | 118%
9 | CCCCCCCCc1ccc(C(=O)Nc2ccc(C)c(OP(=O)(O)O)c2)cc1 | 109% | 101% | 95.1% | 62.4% | 107% | 103% | 102% | 107% | 42.9% | 78.3%
10 | COc1cccc(C(N)=Nc2ccc(OCCCCCCCCn3cncn3)cc2)c1 | 14% | 37.4% | 20.6% | 39.5% | 57% | 28% | 40.3% | 94.3% | 16.4% | 16.8%
11 | O=c1[nH]c2ccccc2cc1CSc1ccccc1Nc1nccc(-c2ccc3c(c2)OCO3)n1 | 96.7% | 86.6% | 57% | 77.6% | 107% | 51.6% | 16% | 126% | 101% | 93.6%
12 | COc1cc(C2CC(c3cc(OC)c(OC)c(OC)c3)=Nc3c(N)nc(N)nc3N2)ccc1Oc1nc(Nc2ccc(F)cc2)nc(N(C)C)n1 (stereo not given) | 82.7% | 67.5% | 78.5% | 40.3% | 99.8% | 68.1% | 52.3% | 118% | 26.7% | 6.97% (active)
13 | O=C(N=Nc1c(O)[nH]c2ccc(Cl)cc12)c1ccc2nc(-c3ccc(Cl)cc3)[nH]c2c1 | 11.8% | 29.9% | -10.4% (active) | 87.3% | 52.3% | 73.4% | 82.8% | 47.8% | 3.93% (active) | 6.71% (active)
14 | CN(CCSSCCN1CCOCC1)C(=O)Oc1cc2c(c3ccccc13)[C@H](CCl)CN2C(=O)c1cc2cc(OCCCN3CCC3)ccc2[nH]1 | -84.3% (active) | -61.3% (active) | -9.12% (active) | -16.7% (active) | -10.3% (active) | -66.8% (active) | -48.1% (active) | -14.5% (active) | -41.3% (active) | -39.8% (active)
15 | CC(C)(C)C(=O)C1CC(C#N)=C2C=Cc3c(ccc4ccccc34)N21 (stereo not given) | 92.4% | 79.7% | 92.4% | 90.5% | 92.6% | 85.2% | 86.7% | 144% | 91.4% | 81.6%
16 | COc1ccc(OC)c(Cn2cc(C#N)c(N)c2C(=O)c2ccc(Br)cc2)c1 | 4.44% (active) | 58.2% | 64.4% | 34.6% | 62.4% | 84.9% | 45.2% | 86.7% | 44.3% | 20.4%
17 | CCOc1ccccc1[C@H]1C(C(=O)c2ccc(Cl)cc2)C2(N[C@@H]1c1ccccc1)C(=O)Nc1ccc(Br)cc12 (stereo not given in full) | -66.8% (active) | 3.88% (active) | -86.6% (active) | 5.4% (active) | 27% | 1.27% (active) | 7.21% (active) | -22.5% (active) | 4.88% (active) | -23.2% (active)
18 | N#CC1=C(c2ccco2)Nc2c(c(-c3ccccc3)nn2-c2ccccc2)C12C(=O)Nc1ccc(Cl)cc12 (stereo not given) | 80.2% | 24.2% | -44.4% (active) | 43.1% | -15.4% (active) | 8.94% (active) | 33% | 135% | 25% | 34.8%
19 | COc1c2c(c(Br)c3c1C(CCc1ccccc1)N(C)CC3)OCO2 (stereo not given) | 68.6% | 36.3% | 35% | 35.9% | 70.9% | 30.3% | 36% | 82% | 30.1% | 25.3%
20 | OC(c1ccccc1)(c1ccccc1)C1CCN(c2ccc3nnc(Cl)n3n2)CC1 | 31.3% | 19.9% | 50.1% | -74.1% (active) | 49.7% | 29.7% | 30.8% | 77.8% | 18.2% | -2.45% (active)
21 | O=C(CSc1nc2sc3c(c2c(=O)n1-c1ccc(Cl)cc1)CCCC3)N/N=C/C=C/c1ccccc1 | -29.3% (active) | 39.7% | 15.4% | 85.1% | -19% (active) | 25.3% | 38.5% | -40.8% (active) | -33.7% (active) | -24.4% (active)
22 | COc1ccc2c(c1)c(-c1cc(N)n3nc(-c4c[nH]c5ccccc45)cc3n1)cn2C | -65.4% (active) | -79.6% (active) | -81% (active) | -71.1% (active) | -92.5% (active) | -79.6% (active) | -70.2% (active) | -57.8% (active) | -25.1% (active) | -1.51% (active)
23 | CC1=C(C)C(=O)C(N2CCSCC2)=CC1=O | 94.6% | 92.6% | 100% | 76.2% | 130% | 96.6% | 93.2% | 98.2% | 81% | 86.3%
24 | Cn1cc(-c2cc(N)n3nc(-c4c[nH]c5ccccc45)cc3n2)c2cc(Cl)ccc21 | -64.6% (active) | -77% (active) | -81.2% (active) | -80.1% (active) | -90.2% (active) | -75.6% (active) | -63.6% (active) | -59.1% (active) | -16.2% (active) | 6.43% (active)
25 | Cc1ccc(C(C)C)cc1Oc1cccc(-c2c(-c3ccc(C(F)(F)F)cc3)ncn2C2CCNCC2)n1 | -93.1% (active) | -91% (active) | -92.1% (active) | -97.4% (active) | -94.9% (active) | -100% (active) | -98.1% (active) | -86.2% (active) | -73.8% (active) | -80.3% (active)
26 | COc1ccc(-c2nc3ccc(-c4nnc(SCc5ccccc5)o4)cc3[nH]2)cc1 | 11% | -0.06% (active) | -66.3% (active) | -44.2% (active) | -35.3% (active) | -85.2% (active) | -77.1% (active) | -36.2% (active) | 13.9% | 11.5%
